Assay results as given in article PMC4336329 (PLoS ONE, 2015).
Screen size: about 310,000 compounds; about 14,000 (4.5%) showed an effect of 50% or more. Effects have a minus sign here. Only a selection was taken, and strong results are over-represented in it overall.

biological target: human ether-à-go-go-related gene (hERG) potassium channel (human, UniProt Q12809); test: primary screen, population patch clamp on CHO cells stably expressing hERG; higher = less effect of the substance
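Note: peak tail current of the secondary pulse compared with the same well before compound.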

human ether-à-go-go-related gene (hERG) potassium channel, sequence (Q12809 whole entry, looked up): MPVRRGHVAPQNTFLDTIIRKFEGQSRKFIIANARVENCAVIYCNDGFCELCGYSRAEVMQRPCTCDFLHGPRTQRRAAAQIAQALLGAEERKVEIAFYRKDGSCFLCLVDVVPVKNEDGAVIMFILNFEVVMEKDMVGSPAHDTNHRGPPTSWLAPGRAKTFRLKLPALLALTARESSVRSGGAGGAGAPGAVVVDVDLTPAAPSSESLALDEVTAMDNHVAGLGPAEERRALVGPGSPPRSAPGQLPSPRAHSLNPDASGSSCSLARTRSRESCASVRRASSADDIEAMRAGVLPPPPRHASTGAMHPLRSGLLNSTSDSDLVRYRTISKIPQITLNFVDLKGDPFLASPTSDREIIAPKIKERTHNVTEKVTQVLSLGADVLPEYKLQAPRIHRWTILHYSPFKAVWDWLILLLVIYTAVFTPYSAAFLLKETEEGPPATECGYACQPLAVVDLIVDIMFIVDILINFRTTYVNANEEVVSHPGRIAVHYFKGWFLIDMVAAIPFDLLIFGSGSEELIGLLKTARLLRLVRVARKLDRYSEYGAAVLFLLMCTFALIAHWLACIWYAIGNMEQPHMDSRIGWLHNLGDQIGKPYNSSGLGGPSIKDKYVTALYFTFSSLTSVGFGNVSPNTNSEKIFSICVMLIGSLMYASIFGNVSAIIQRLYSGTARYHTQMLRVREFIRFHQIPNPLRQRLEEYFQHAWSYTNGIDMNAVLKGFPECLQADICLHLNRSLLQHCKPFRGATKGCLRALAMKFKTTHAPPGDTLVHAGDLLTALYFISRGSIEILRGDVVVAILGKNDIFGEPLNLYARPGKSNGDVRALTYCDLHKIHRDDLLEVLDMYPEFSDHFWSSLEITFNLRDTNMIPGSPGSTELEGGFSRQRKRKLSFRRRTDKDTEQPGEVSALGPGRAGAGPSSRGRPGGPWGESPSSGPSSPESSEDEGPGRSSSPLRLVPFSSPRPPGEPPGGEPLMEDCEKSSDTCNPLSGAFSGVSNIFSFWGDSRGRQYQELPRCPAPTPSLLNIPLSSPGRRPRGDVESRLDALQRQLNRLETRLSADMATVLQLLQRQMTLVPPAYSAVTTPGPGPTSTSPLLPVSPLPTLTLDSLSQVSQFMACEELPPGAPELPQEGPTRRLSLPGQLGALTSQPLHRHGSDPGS

Row | SMILES | hERG current change (%, negative = inhibition) at 10uM
1 | COc1ccc2cc(CN(C(=O)Nc3ccccc3OC)C3CCCC3)c(=O)[nH]c2c1 | -46.9%
2 | CCOC(=O)c1[nH]ncc1CN1CCCC(C(=O)c2cccc(OC(C)C)c2)C1 (stereo not drawn) | -42.1%
3 | Cc1ccc(OCCNC(=O)CNC(=O)c2ccc(C)cc2)cc1 | 9.37%
4 | O=C(CCS(=O)(=O)c1ccc(Br)cc1)NC1CCCC1 | 11.6%
5 | CCOc1ccc(NC(=O)c2c(NC(=O)CN3CCN(C)CC3)sc3c2CCC3)cc1 | -72.7%
6 | Cn1cncc1COC(=O)c1ccc(Cl)cc1 | 5.21%
7 | C=C(C)[C@@H]1CC=C(CN2CCC(CCOC)(C(=O)OCC)CC2)CC1 | -64.7%
8 | Cc1ccc2c(c1)nnn2C1CCN(CC(=O)NCCc2nc3ccccc3[nH]2)CC1 | -27.9%
9 | CCCNC(=O)c1onc(CSc2cccc(OC)c2)c1C(=O)NCCC | -7.12%
10 | O=C(CSc1nnc(COc2ccc3c(c2)CCCC3)o1)Nc1ccc(F)cc1 | 10.2%
11 | CNCc1ccccc1OCc1ccc(F)cc1.Cl | -7.08%
12 | Cc1cc(NN)nc(NS(=O)(=O)c2ccccc2)n1 | 25.7%
13 | COc1ccc(-c2c[n+]3c(n2-c2c(C)n(C)n(-c4ccccc4)c2=O)CCCCC3)cc1.[Br-] | 4.43%
14 | Cc1nc2ccc([N+](=O)[O-])cc2c(=O)n1Cc1ccc(Cl)cc1 | -4.6%
15 | CC1CC(C)CN(CC(O)COCCOc2ccc(Br)cc2)C1.Cl (stereo not drawn) | -71.6%
16 | COc1ccccc1NC(=S)N1CCN(C/C=C/c2ccccc2)CC1 | -0.974%
17 | Cc1nc(NNC(=O)c2ccc([N+](=O)[O-])cc2)cc(-c2ccccc2)n1 | -50.8%
18 | Cc1ccc(NC(=O)c2ccccc2NC(=O)c2cccs2)cc1 | 20.1%
19 | COc1ccccc1NC(=O)N(Cc1ccco1)Cc1cc2cc(C)cc(C)c2[nH]c1=O | -2.39%
20 | CCN(CC)C(=O)CSC1=Nc2ccccc2C2=NC(c3ccccc3)C(=O)N12 (stereo not drawn) | -46.4%
21 | O=C(CC(Cc1ccccc1)C(=O)O)Nc1ccccc1 (stereo not drawn) | 25.2%
22 | Cc1cccc(C)c1NC(=O)COC(=O)c1ccccc1O | 1.57%
23 | O=C(NC1CCN(Cc2ccc(Cl)c(Cl)c2)CC1)c1ccccc1 | -18.3%

Row | SMILES | hERG current change (%, negative = inhibition) at 10uM
24 | CCCOC(=O)c1ccc(NC(=O)c2cc(OC)c(OC)c(OC)c2Br)cc1 | 8.82%
25 | COC(=O)N1[C@H](C)C=C[C@]1(Cc1ccccc1)C(=O)NCCCNc1ncc(C(F)(F)F)cc1Cl | -10.5%
26 | CCN(CC(=O)NCc1cccs1)C(=O)/C=C/c1ccc(Cl)c(Cl)c1 | -41.1%
27 | O=C(Nc1ccc(Cl)cc1)N(CCCN1CCOCC1)Cc1cccs1 | -70.7%
28 | O=C(c1cc2nc(-c3ccccc3)cc(C(F)(F)F)n2n1)N1CCN2CCCC2C1 (stereo not drawn) | -30.3%
29 | COc1ccc(N2CCC(CNC(=O)Nc3ccc(C)c(C)c3)C2)cc1 (stereo not drawn) | 11.4%
30 | COc1ccc(C(=O)COC(=O)c2ccc3c(c2)OCO3)c(OC)c1 | -16.9%
31 | COc1ccc(/C(C)=N/NC(=O)C2C3CCCCC32)c(OC)c1 (stereo not drawn) | -0.79%
32 | Cc1[nH]c2ccccc2c1C(c1ccncc1)N1CCN(c2ccccn2)CC1 (stereo not drawn) | 8.61%
33 | COC(=O)c1ccc(N2CCN(C)CC2)c(NC(=O)COc2ccc(C)cc2)c1 | -20%
34 | COCCNC(=O)CCc1c(C)nc2c(c(C)nn2-c2ccc(C)c(C)c2)c1C | -3.85%
35 | COc1cc2ccccc2cc1C(=O)N1CCCC1 | 7.7%
36 | CCN1CCN(c2nc3ccccc3nc2NS(=O)(=O)c2ccc(NC(C)=O)cc2)CC1 | 5.21%
37 | Cc1ccc([N+](=O)[O-])c(OCCCN2CCCCCC2)c1.O=C(O)C(=O)O | -58.6%
38 | O=C(C[n+]1ccccc1)N1CCCc2ccccc21.[Cl-] | 18.3%
39 | CC(C)NC(=O)c1ccccc1NC(=O)Cc1ccc([N+](=O)[O-])cc1 | -33.8%
40 | CCCCOc1ccc(C(=O)N2CCN(c3ncccn3)CC2)cc1 | -9.16%
41 | CCCCn1c(N)c(N(CCOC)C(=O)c2nn(CC)c(=O)c3ccccc23)c(=O)[nH]c1=O | 6.82%
42 | CN(C)CCN(C(=O)COc1ccc(Cl)cc1)c1nc2cc3c(cc2s1)OCO3 | -5.52%
43 | O=[N+]([O-])c1ccc2c(c1)C(N1CCOCC1)/C(=C/COc1ccc(F)cc1)O2 (stereo not drawn) | -26%
44 | CCn1cc(CN2CCC(C(=O)Nc3ccc(Oc4ccccc4F)cc3)CC2)c(C)n1 | -72.9%
45 | O=C(NCc1ccco1)c1ccc2c(=O)n(CC3CCCO3)c(=S)[nH]c2c1 (stereo not drawn) | -1.68%
